# According to PubChem BioAssay (Tox21):
# Values joined by “and” are separate entries in the source; they are usually repeats but may differ in a detail not shown here. Identical values can stand only once. Records with an inconclusive call do not appear. Entries that show only a call come without a potency. Some compounds were tested as several samples or in several runs, with calls that do not always agree. Active and inactive are the calls of the source. Unless noted, calls come from the whole dose curve; as a rule, active = well fitted curve in the direction sought with a large enough effect in the repeat runs; inconclusive = weak or mixed curves; inactive = no such curve, though single readings can be large; an effect the other way counts as inactive or inconclusive.
# What was measured:
# [1] = qHTS assay for small molecule agonists of the p53 signaling pathway (AID 651631; calls by dose curve; note: nearly all actives have a fitted effect of over 15% in size; note: potency is the fitted concentration of half-maximal effect)
# Summary of the method: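 p53RE-bla HCT-116 cells; compounds 16 h, 37 °C; LiveBLAzer B/G FRET substrate 2 h RT; fluorescence intensity read-out, qHTS format.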
# [2] = qHTS assay for small molecule disruptors of the mitochondrial membrane potential (AID 720635); note: potency is the fitted concentration of half-maximal effect
# Summary of the method: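 HepG2 cells exposed to compound 1 hr at 37C, then Mito-MPS dye 30 min. Ratio read of aggregate (540/590 nm) versus monomer (490/535 nm) fluorescence.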
# [3] = qHTS assay to test for compound auto fluorescence at 590 nm (red) in HepG2 cells (AID 720674)
# Summary of the method: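 HepG2 cells, 2,000 per well in MEM with 10% FBS, attached overnight at 37 C, then got 23 nL compound or DMSO. After 1 hr at 37 C, 5% CO2, red fluorescence was read at 540/590 nm against Rose Bengal sodium as reference.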
# [4] = qHTS assay to test for compound auto fluorescence at 535 nm (green) in HepG2 cells (AID 720675); note: potency is the fitted concentration of half-maximal effect
# [5] = qHTS assay to test for compound auto fluorescence at 590 nm (red) in HEK293 cells (AID 720679)
# Summary of the method: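 We plated HEK293 cells in 10% dialyzed FBS medium, let them adhere for 4-5 hr, then added 23 nL compound. Overnight at 37C and 5% CO2 preceded fluorescence measurement at 540/590nm.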
# [6] = qHTS assay for small molecules that induce genotoxicity in human embryonic kidney cells expressing luciferase-tagged ATAD5 (AID 651632); note: nearly all actives have a fitted effect of over 15% in size
# Summary of the method: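 HEK293T cells carrying luciferase-tagged ATAD5 were given compound or DMSO vehicle and incubated 16 hr at 37C, 5% CO2. Luciferase activity was read after 30 min at room temperature with Amplite; a rise signals genotoxic stress.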
# [7] = qHTS assay for small molecule agonists of the p53 signaling pathway - cell viability (AID 651633; calls by dose curve; note: nearly all actives have a fitted effect of over 30% in size; note: potency is the fitted concentration of half-maximal effect)
# Summary of the method: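 p53RE-bla cells were treated with compound for 16 hours at 37 C. Cytotoxicity was then measured as CellTiter-Glo luminescence after 30 min at room temperature.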
# [8] = qHTS assay for small molecules that induce genotoxicity in human embryonic kidney cells expressing luciferase-tagged ATAD5 - cell viability (AID 651634; calls by dose curve; note: nearly all actives have a fitted effect of over 25% in size; note: potency is the fitted concentration of half-maximal effect)
# Summary of the method: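 HEK293T cells carrying luciferase-tagged ATAD5, 2,000 cells/well, exposed to compound for 15.5 hr at 37C. Viability read as live-cell protease activity by CellTiter-Fluor fluorescence after 30 min at 37C.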
# [9] = qHTS assay for small molecule disruptors of the mitochondrial membrane potential - cell viability (AID 720634; calls by dose curve; note: nearly all actives have a fitted effect of over 20% in size; note: potency is the fitted concentration of half-maximal effect)
# Summary of the method: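 HepG2 cells, 2,000 per well, attached overnight, then treated 1 hr at 37 C, 5% CO2. Viability read as ATP by CellTiter-Glo luminescence after 30 min at room temperature. Read in the same wells as the m-MPI membrane-potential dye assay.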
# [10] = qHTS assay to test for compound auto fluorescence at 460 nm (blue) in HEK293 cells (AID 720678)
# Summary of the method: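 Triamterene serves as the blue fluorophore standard. Compound signal at 405/460 nm is read in HEK293 wells (2,000 cells, 10% dialyzed FBS) after overnight treatment at 37C.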
Compound,Potency [1],Potency [2],Potency [3],Potency [4],Potency [5],Potency [6],Potency [7],Potency [8],Potency [9],Potency [10]
C[n+]1c2cc(N)ccc2cc2ccc(N)cc21 (tested in a mixture with another compound),7.5 µM (active),0.668 µM (active),inactive,14.1 µM (active),inactive,,,,,
CCCCCCCOC(=O)c1ccc(O)cc1,,8.64 µM (active) and 8.63 µM (active),inactive,inactive,inactive,inactive,inactive and 61.1 µM (active),inactive,27.3 µM (active),inactive
CN(C)CCCN1c2ccccc2Sc2ccc(C(F)(F)F)cc21,11.9 µM (active),,inactive,inactive,inactive,inactive,29.8 µM (active),,,inactive
CO[C@H]1C=CO[C@@]2(C)Oc3c(C)c(O)c4c(O)c(cc(O)c4c3C2=O)NC(=O)/C(C)=C\C=C/[C@H](C)[C@H](O)[C@@H](C)[C@@H](O)[C@@H](C)[C@H](OC(C)=O)[C@@H]1C,inactive,,inactive,inactive,inactive,,inactive,inactive,inactive,inactive
C=CCCCCCCC=C,inactive,inactive,inactive,inactive,inactive,,inactive,inactive,inactive,inactive
O=C1OC(=O)c2cccc3cccc1c23,inactive,2.76 µM (active),inactive,inactive,inactive,,inactive,inactive,inactive,inactive
Cc1c(C(=O)O)cccc1[N+](=O)[O-],inactive,inactive,inactive,inactive,inactive,,inactive,inactive,inactive,
O=C(O)Cc1ccc(OCCNC[C@H](O)c2ccccc2)cc1,,inactive,inactive,inactive,inactive,inactive,inactive,inactive,inactive,inactive
C=C1C(C)(C)[C@@]2(Cl)C(Cl)[C@]1(Cl)C(Cl)(Cl)C2(Cl)Cl (stereo partly drawn),,12 µM (active),inactive,inactive,inactive,inactive,67.3 µM (active),inactive,inactive,inactive
C=C(C)C(=O)OCCC[Si](Cl)(Cl)Cl,inactive,61.7 µM (active),inactive,inactive,inactive,,inactive,,,inactive
CNC(=O)c1cc(Oc2ccc(NC(=O)Nc3ccc(Cl)c(C(F)(F)F)c3)cc2)ccn1,5.96 µM (active),0.88 µM (active),inactive,inactive,inactive,,5.96 µM (active),,,inactive
CC1=C(/C=C/C(C)=C/C=C/C(C)=C/C(=O)Nc2ccc(O)cc2)C(C)(C)CCC1,29.8 µM (active),3.35 µM (active) and 2.8 µM (active),inactive,inactive,inactive,,29.8 µM (active) and 62.7 µM (active),23.7 µM (active) and 28 µM (active),inactive,inactive
Nc1ccc2cc3ccc(N)cc3nc2c1,3.35 µM (active) and 3.06 µM (active),2.66 µM (active) and 1.22 µM (active),inactive,12.6 µM (active),inactive,inactive,inactive,,,
C=CC(=C)CCC=C(C)C,inactive,,inactive,inactive,inactive,,inactive,inactive,inactive,inactive
O=S(=O)(O)CCCN1CCOCC1,inactive,inactive,inactive,inactive,inactive,,inactive,inactive,inactive,inactive
CCC(C)c1cc([N+](=O)[O-])cc([N+](=O)[O-])c1OC(=O)OC(C)C (stereo not drawn),30.6 µM (active),3.06 µM (active),inactive,inactive,inactive,inactive,,61.1 µM (active),,inactive
CC(O)C#CC(C)O (stereo not drawn),inactive,,inactive,inactive,inactive,,,inactive,inactive,inactive
COC(=O)CC(C)CCC=C(C)C (stereo not drawn),,inactive,inactive,inactive,inactive,inactive,inactive,inactive,inactive,inactive
CCN(CC)CCNc1ccc(CO)c2sc3ccccc3c(=O)c12,5.96 µM (active),,inactive,inactive,inactive,inactive,,23.7 µM (active),inactive,inactive
Clc1ccc(C(c2ccccc2Cl)C(Cl)Cl)cc1 (stereo not drawn),68.6 µM (active),13.3 µM (active) and 27.3 µM (active),inactive,inactive,inactive,,23.7 µM (active),inactive,inactive,inactive
CCCCCCOc1ccc(O)cc1,24.3 µM (active),12.2 µM (active),inactive,inactive,inactive,,inactive,inactive,,
CC(=O)Oc1ccc(C2(c3ccc(OC(C)=O)cc3)C(=O)Nc3ccccc32)cc1,211 nM (active) and 237 nM (active),,inactive,inactive,inactive,inactive,150 nM (active) and 266 nM (active),,,inactive
S=P(N1CC1)(N1CC1)N1CC1,14.4 µM (active),inactive,inactive,inactive,inactive,,inactive,inactive,inactive,
CC1(C)C(=O)N(Br)C(=O)N1Br,inactive,inactive,inactive,inactive,inactive,,inactive,,inactive,
CCCCCCCCCCCCOC(=O)c1cc(O)c(O)c(O)c1,68.3 µM (active) and 61.1 µM (active),3.05 µM (active) and 4.33 µM (active),inactive,inactive,inactive,,48.3 µM (active) and 48.6 µM (active),60.9 µM (active) and 13.7 µM (active),,inactive
